Records with an inconclusive call do not appear. Calls of active or inactive are those of the source. Unless noted, calls come from the whole dose curve; as a rule, active = well fitted curve in the direction sought with a large enough effect; inconclusive = small, poorly fitted or top-dose-only effect, or another doubt; inactive = no such curve, though single readings can be large; an effect the other way counts as inactive or inconclusive.
Tests used:
[1] = target: Lysosomal acid glucosylceramidase (Homo sapiens) (UniProt P04062); assay: Glucocerebrosidase-p2 (AID 348; in the data active = potency below about 10 µM; note: potency is the fitted concentration of half-maximal effect); conditions: purified GBA, blue fluorogenic substrate, 40 min
Chain of Lysosomal acid glucosylceramidase (Homo sapiens) (P04062 whole entry, looked up): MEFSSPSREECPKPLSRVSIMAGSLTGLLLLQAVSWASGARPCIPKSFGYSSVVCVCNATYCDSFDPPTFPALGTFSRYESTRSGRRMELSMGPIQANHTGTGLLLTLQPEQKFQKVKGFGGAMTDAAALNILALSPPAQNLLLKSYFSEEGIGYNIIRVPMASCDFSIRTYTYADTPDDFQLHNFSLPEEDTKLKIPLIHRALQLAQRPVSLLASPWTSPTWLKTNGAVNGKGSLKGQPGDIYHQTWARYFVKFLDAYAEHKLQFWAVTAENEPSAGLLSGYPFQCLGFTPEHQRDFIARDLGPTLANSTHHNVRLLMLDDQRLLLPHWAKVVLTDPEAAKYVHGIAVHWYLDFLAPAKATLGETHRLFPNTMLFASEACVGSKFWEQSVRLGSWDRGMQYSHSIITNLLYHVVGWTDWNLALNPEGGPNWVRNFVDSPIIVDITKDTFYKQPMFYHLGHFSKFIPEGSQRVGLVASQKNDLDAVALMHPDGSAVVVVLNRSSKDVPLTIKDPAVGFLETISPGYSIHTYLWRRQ
Procedure, shortened: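 Compounds titrated from 0.6 nM upwards against 0.2 nM enzyme in pH 5.9 citric acid/KH2PO4, taurocholate, tween-20; blue fluorogenic substrate 80 uM, 40 min room temperature, stopped and read Ex 365/Em 440 for AC50.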

[2] = target: Cytochrome P450 1A2 (Homo sapiens) (UniProt P05177); assay: p450-cyp1a2 (AID 410; calls by dose curve;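 note: -100% = full effect of reference inhibitor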); conditions: recombinant CYP1A2, luciferin-ME demethylation, luminescence; series mostly up to 11.4 µM
Chain of Cytochrome P450 1A2 (Homo sapiens) (P05177 whole entry, looked up): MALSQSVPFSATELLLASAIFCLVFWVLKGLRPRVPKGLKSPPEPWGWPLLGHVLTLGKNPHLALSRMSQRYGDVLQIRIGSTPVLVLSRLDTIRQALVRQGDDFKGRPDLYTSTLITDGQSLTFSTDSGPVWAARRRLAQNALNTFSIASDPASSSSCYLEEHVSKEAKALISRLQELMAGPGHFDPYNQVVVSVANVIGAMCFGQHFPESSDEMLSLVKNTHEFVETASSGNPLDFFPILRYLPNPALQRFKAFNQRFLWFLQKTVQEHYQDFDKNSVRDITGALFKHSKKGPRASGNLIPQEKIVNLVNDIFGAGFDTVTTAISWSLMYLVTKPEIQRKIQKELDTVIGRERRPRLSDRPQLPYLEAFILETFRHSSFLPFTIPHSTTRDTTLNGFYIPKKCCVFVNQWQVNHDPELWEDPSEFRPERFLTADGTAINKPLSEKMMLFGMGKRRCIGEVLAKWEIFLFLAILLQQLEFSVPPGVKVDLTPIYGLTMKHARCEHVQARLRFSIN
Procedure, shortened: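 Human CYP1A2 (20nM) demethylated Luciferin-ME at its Km (100uM) in 100mM KPO4. After 10 min compound preincubation, NADPH regeneration ran the reaction 60 min at room temperature. Luciferin was read by luminescence, normalized to 57 uM furafylline.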

[3] = Cell Viability - BJ (AID 421; calls by dose curve;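 note: potency is the fitted concentration of half-maximal effect; cells exposed to compound for 40 hours at 37 °C before readout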); conditions: BJ fibroblast viability, qHTS
Procedure, shortened: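 Luminescent ATP signal (CellTiter-Glo, 20 min at room temperature) served as the read-out of viable BJ cells after 40 hours of compound treatment. Responses were scaled between DMSO and 100 uM tamoxifen, and AC50 values were obtained by Hill modeling.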

[4] = Cell Viability - Jurkat (AID 426;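 active = dose-dependent loss of cell ATP signal giving a full or clear fitted curve, ranked by lower potency value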; note: potency is the fitted concentration of half-maximal effect); conditions: qHTS
Procedure, shortened: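 Jurkat (clone E6-1, human T-cell leukemia) cells, 5000/well in complete medium, were exposed to compound for 40 hr at 37 °C. Viability was read as intracellular ATP by CellTiter-Glo luminescence; AC50 came from Hill fits of concentration-response data.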

[5] = Cell Viability - Hek293 (AID 427;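 active = compounds whose dose-response curve shows a full or clear partial loss of cell viability, called from curve shape rather than a numeric limit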;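 note: potency is the fitted concentration of half-maximal effect; cells exposed to compound for 40 hours at 37 °C before reading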); conditions: qHTS
Procedure, shortened: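 Luminescent ATP read-out (CellTiter-Glo, 20 min RT) after 40 hr compound exposure at 37 °C in complete medium. Signal normalized to DMSO (basal) and 100 uM tamoxifen (100% inhibition); concentration-response fitted with the standard Hill equation to give AC50.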

[6] = Cell Viability - HepG2 (AID 433; calls by dose curve;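 note: potency is the fitted concentration of half-maximal effect; potency for ATP loss meaning cytotoxicity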); conditions: qHTS
Procedure, shortened: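 ATP luminescence (CellTiter-Glo) after 40 h compound exposure, 37 °C, HepG2, 1500 cells/well, complete medium. Normalized: DMSO = basal, 100 uM tamoxifen = 100% inhibition. AC50 via standard Hill equation.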

[7] = Cell Viability - MRC5 (AID 434; calls by dose curve;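 note: potency is the fitted concentration of half-maximal effect; potency reflects cytotoxicity seen as loss of intracellular ATP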); conditions: MRC5 lung fibroblast viability, qHTS
Procedure, shortened: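 qHTS cytotoxicity in human lung fibroblast MRC5 cells; 40 hr treatment, 37 °C; cellular ATP by luciferase luminescence; DMSO = 0%, 100 uM tamoxifen = 100% inhibition; Hill-fit AC50.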

[8] = Cell Viability - SK-N-SH (AID 435; calls by dose curve; note: potency is the fitted concentration of half-maximal effect); conditions: SK-N-SH neuroblastoma cell viability qHTS
Procedure, shortened: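 CellTiter-Glo ATP luminescence, 20 min RT read; cells pre-plated 5 hr, compound 40 hr at 37 °C, 1500 cells/well, complete medium. Normalized DMSO = 0, 100 uM tamoxifen = 100% inhibition; Hill-fit AC50.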

[9] = NFAT Signaling Pathway (AID 444; active = well fitted curve in either direction with a large enough effect, not every such curve was filed as active;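 note: carbachol stimulus at about its EC50 of 1 µM final; % is set by controls: 0 for no effect and ±100 for the full control effect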); conditions: Jurkat NFAT-bla M1, carbachol, beta-lactamase ratio, 5 h; at 7.69 µM (top of the series) unless noted
Procedure, shortened: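 Read-out: CCF4 FRET ratio (460 nm/530 nm) after 1 h RT dye loading, used for %activity and AC50 from titration series. Cells: Jurkat NFAT-β-lactamase/M1 line, treated with compound plus 1 uM carbachol for 5 h, 37 °C.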

[10] = Stat Signaling Pathway (AID 446; active = well fitted curve in either direction with a large enough effect, not every such curve was filed as active;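 note: ME-180 cervical cancer cells given 40 pM IL-6 alongside compound; SIE-controlled beta-lactamase reporter measured as 460/530 nm FRET emission ratio; % is set by controls: 0 for no effect and ±100 for the full control effect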); conditions: ME-180 SIE beta-lactamase reporter, IL-6 stimulated, 5 h; at 7.69 µM (top of the series) unless noted
Procedure, shortened: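 ME-180 SIE-bla cells; overnight plating; cpd + IL-6 40 pM, 5 h, 37 C; LiveBLAzer 2.5 h RT; 460/530 nm emission ratio. Normalized to 300 pM IL-6 and 125 nM JAK inhibitor controls.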

[11] = target: Glucocorticoid receptor (Homo sapiens) (UniProt P04150); assay: GR-GFP Redistribution (AID 450;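 active = compounds whose dose series gives a full or clear partial fitted curve of increased nuclear translocation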; note: potency is the fitted concentration of half-maximal effect); conditions: U2OS GR-GFP nuclear translocation, laser cytometry, 2 h
Chain of Glucocorticoid receptor (Homo sapiens) (P04150 whole entry, looked up, the tested form may be a part): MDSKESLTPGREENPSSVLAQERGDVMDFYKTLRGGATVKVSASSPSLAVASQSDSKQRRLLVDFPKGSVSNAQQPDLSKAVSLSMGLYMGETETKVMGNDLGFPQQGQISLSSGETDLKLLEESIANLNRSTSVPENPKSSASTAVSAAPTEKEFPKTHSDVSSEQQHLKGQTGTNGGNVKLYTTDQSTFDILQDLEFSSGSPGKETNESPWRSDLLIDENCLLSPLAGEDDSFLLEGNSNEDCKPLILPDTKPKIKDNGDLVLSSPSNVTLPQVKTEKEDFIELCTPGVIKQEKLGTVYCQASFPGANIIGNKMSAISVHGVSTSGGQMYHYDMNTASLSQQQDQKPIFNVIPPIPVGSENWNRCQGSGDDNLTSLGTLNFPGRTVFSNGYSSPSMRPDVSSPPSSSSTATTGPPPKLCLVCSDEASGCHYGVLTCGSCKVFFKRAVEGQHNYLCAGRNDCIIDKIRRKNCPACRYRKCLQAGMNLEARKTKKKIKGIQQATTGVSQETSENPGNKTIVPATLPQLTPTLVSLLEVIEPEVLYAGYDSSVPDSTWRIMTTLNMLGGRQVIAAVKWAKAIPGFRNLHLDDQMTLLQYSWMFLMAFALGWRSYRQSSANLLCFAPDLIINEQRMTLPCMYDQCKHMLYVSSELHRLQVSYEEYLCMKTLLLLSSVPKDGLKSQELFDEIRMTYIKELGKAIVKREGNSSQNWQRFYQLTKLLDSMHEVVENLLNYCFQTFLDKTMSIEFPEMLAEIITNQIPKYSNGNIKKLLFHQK

[12] = target: Glucocorticoid receptor (Homo sapiens) (UniProt P04150); assay: GR-EFC Redistribution (AID 451; calls by dose curve; note: potency is the fitted concentration of half-maximal effect); conditions: CHO-K1 GR-EFC translocation, beta-gal luminescence, 2 h
Procedure, shortened: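 Translocation of GR-ED fusion to nuclear EA restores b-gal, read by luminescence after 1 h room-temperature detection. Engineered CHO-K1 biosensor cells, 1,000/well, exposed 2 h at 37 C to titrations up to 46 uM final.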

[13] = target: Mitogen-activated protein kinase 10 (Mus musculus) (UniProt Q61831); assay: JNK3 AlphaScreen Assay (AID 530; active = well fitted curve in either direction with a large enough effect, not every such curve was filed as active;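 note: kinase came from lysate of stimulated human HepG2 cells; signal reports phosphorylation of biotinylated GST-cJun 1-79 at Ser73 with 10 µM ATP; % is set by controls: 0 for no effect and ±100 for the full control effect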); conditions: JNK3 lysate, c-Jun phosphorylation; series mostly up to 11.4 µM
Procedure, shortened: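 Room-temperature AlphaScreen kinase assay; pre-activated HepG2 lysate as JNK3 source, biotin-GST-cJun(1-79) substrate, 10 uM ATP, compound 15 min preincubation.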

[14] = Cell Viability - N2a (AID 540); conditions: N2a mouse neuroblastoma cell viability; activity change, negative = cytotoxicity: at 92.2 µM (top of the series);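 note: plate controls were DMSO alone for no effect and tamoxifen control for full effect; nearly all actives have a fitted effect of over 45% in size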
Procedure, shortened: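 Mouse neuroblastoma N2a cells (1500/well) were preincubated 5 hr at 37 °C, then exposed to compounds for 40 hr at 37 °C in complete medium. Viability was read as intracellular ATP by CellTiter-Glo luminescence; AC50 from Hill fits.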

[15] = Cell Viability - NIH 3T3 (AID 541); conditions: NIH 3T3 cell viability, qHTS; activity change, negative = cytotoxicity: at 92.2 µM (top of the series);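 note: plate controls were DMSO alone for no effect and tamoxifen positive control for full effect; nearly all actives have a fitted effect of over 25% in size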
Procedure, shortened: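 NIH 3T3 mouse embryo fibroblasts (1000 cells/well) were plated in complete medium and treated with compound for 40 hr at 37 °C. Viability was read as intracellular ATP by CellTiter-Glo luminescence; AC50 values came from Hill-equation fits of concentration-response data.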

[16] = Cell Viability - HUV-EC-C (AID 542); conditions: HUV-EC-C endothelial cell viability, qHTS; series mostly up to 92.2 µM; note: % is set by controls: 0 for no effect and ±100 for the full control effect; nearly all actives have a fitted effect of over 35% in size
Procedure, shortened: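 HUV-EC-C normal human vascular endothelial cells, 1000 cells/well, pre-incubated 5 hr at 37 °C, then exposed to compounds for 40 hr at 37 °C in complete medium. Viability measured as intracellular ATP by CellTiter-Glo luminescence; AC50 from Hill fits.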

[17] = Cell Viability - H-4-II-E (AID 543); conditions: H-4-II-E rat hepatoma viability; series mostly up to 92.2 µM; note: % is set by controls: 0 for no effect and ±100 for the full control effect; nearly all actives have a fitted effect of over 35% in size
Procedure, shortened: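 Rat hepatoma H-4-II-E cells (1500/well) were plated, incubated 5 hr at 37 °C, then exposed to compounds for 40 hr at 37 °C. Cellular ATP was read by CellTiter-Glo luminescence; AC50 came from Hill-equation fits of concentration-response data.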

[18] = Cell Viability - SH-SY5Y (AID 544); conditions: SH-SY5Y neuroblastoma cell viability; viability change, negative = cytotoxic: at 92.2 µM (top of the series); note: nearly all actives have a fitted effect of over 55% in size
Procedure, shortened: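 Human neuroblastoma SH-SY5Y cells (1500/well) in complete medium were exposed to compounds for 40 hr at 37 °C; intracellular ATP was then quantified by CellTiter-Glo luminescence after 20 min at room temperature. AC50 came from Hill-equation concentration-response fits.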

[19] = Cell Viability - Renal Proximal Tubule (AID 545); conditions: renal proximal tubule cells viability, primary cells of rat origin; activity change, negative = cytotoxicity: at 91.7 µM (top of the series); note: nearly all actives have a fitted effect of over 40% in size
Procedure, shortened: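 Rat kidney proximal tubule cells, freshly isolated; 1000 cells/well, 5 hr settle, compound 40 hr 37 °C. CellTiter-Glo 20 min RT, luminescence read. AC50 by standard Hill fit.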

[20] = Cell Viability - Mesenchymal (AID 546); conditions: mesenchymal cells viability, qHTS; activity change, negative = cytotoxicity: at 91.7 µM (top of the series);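 note: cells exposed to compound for 40 hours before reading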
Procedure, shortened: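 AC50 values reflect the drop in intracellular ATP in a human kidney mesenchymal line derived from normal glomeruli. Treatment lasts 40 hr at 37 °C in complete medium, and the signal comes from CellTiter-Glo luminescence.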

[21] = target: 3',5'-cyclic-AMP phosphodiesterase 4B (Homo sapiens) (UniProt Q07343); assay: qHTS Assay for Inhibitors of PDE-IV (AID 607; active = well fitted activation curve with a large enough effect in the main read-out, with a control signal flat, not every such curve was filed as active; note: % of control where 0% means no effect); conditions: HEK293 ACTOne CNG channel cells, membrane potential fluorescence; series mostly up to 22.9 µM
Chain of 3',5'-cyclic-AMP phosphodiesterase 4B (Homo sapiens) (Q07343 whole entry, looked up): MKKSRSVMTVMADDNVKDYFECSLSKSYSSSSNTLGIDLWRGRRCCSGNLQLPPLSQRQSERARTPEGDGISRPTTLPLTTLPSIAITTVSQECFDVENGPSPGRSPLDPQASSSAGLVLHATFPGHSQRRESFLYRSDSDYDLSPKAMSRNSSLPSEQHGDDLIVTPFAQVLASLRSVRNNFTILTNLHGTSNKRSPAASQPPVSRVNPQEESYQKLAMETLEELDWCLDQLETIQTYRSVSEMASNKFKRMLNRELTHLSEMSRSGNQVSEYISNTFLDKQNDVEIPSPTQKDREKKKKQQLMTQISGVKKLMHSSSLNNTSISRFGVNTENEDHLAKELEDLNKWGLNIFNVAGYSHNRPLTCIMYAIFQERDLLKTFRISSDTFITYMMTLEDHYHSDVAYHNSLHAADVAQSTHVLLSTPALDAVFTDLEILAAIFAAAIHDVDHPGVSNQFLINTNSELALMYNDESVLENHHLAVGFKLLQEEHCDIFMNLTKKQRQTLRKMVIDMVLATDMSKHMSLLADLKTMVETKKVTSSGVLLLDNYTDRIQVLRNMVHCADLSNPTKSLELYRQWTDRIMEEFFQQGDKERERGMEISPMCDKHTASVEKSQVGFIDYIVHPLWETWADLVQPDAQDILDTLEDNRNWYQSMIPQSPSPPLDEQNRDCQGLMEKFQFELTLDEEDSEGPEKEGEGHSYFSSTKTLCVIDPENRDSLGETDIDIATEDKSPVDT
Procedure, shortened: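 ACTOne HEK293 cells carry a modified cAMP-gated CNG channel and express endogenous PDE4; plated 1000 cells/well, compounds up to 22.9 uM final. Membrane-potential dye fluorescence (ex 535/em 590) was read; parental cells received 10 uM forskolin + 100 uM RO 20-1724.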

[22] = Cellular Toxicity (caspase-3) HepG2 (AID 654); conditions: HepG2 caspase-3 activation, luminescence; series mostly up to 92.2 µM;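 note: cells exposed to compound for 16 hours before reading; 0% = DMSO alone and 100% = caspase signal from 100 µM tamoxifen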
Procedure, shortened: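 HepG2 cells (1500/well) in complete medium were treated with compounds for 16 hr at 37 °C. Caspase-3/7 activity was then read as luminescence from peptide-aminoluciferin cleavage. AC50 came from Hill fits, normalized to DMSO and 100 uM tamoxifen.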

[23] = Cellular Toxicity (caspase-3) Jurkat (AID 655); conditions: Jurkat caspase-3 activation, luminescence; caspase-3 activation: at 92.2 µM (top of the series), DMSO = 0%, tamoxifen = 100%;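 note: cells exposed to compound for 16 h at 37 °C before reading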
Procedure, shortened: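 Luminescent caspase-3/7 readout (aminoluciferin substrate cleavage) in human T-cell leukemia Jurkat cells after 16 hr compound exposure. Concentration-response normalized to DMSO and 100 uM tamoxifen; AC50 by standard Hill equation.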

[24] = Cellular Toxicity (caspase-3) HUV-EC-C (AID 656); conditions: HUV-EC-C cells, caspase-3 activation (apoptosis); series mostly up to 92.2 µM
Procedure, shortened: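 Luminescent caspase-3/7 activation (aminoluciferin substrate cleavage) in HUV-EC-C cells after 16 hr compound exposure, 37°C. Signal normalized to DMSO basal and 100 uM tamoxifen as 100%; AC50 from concentration-response fitted with the Hill equation.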

[25] = Cellular Toxicity (caspase-3) SHSY5Y (AID 657); conditions: SH-SY5Y caspase-3 activation; series mostly up to 91.7 µM;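 note: cells exposed to compound for 16 hours at 37 °C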
Procedure, shortened: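 Luminescent caspase-3/7 readout (aminoluciferin release) in SH-SY5Y cells after 16 h compound exposure in complete medium. Activity scaled between DMSO basal and 10 uM staurosporine as 100%; concentration-response fitted to Hill equation for AC50.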

CC(CCC(=O)O)(c1ccc(O)cc1)c1ccc(O)cc1
inactive: Potency [1] > 11.4 µM | Potency [2] | Potency [3] > 92 µM | Potency [4] > 92 µM | Potency [5] > 92 µM | Potency [6] > 92 µM | Potency [7] > 92 µM | Potency [8] > 92 µM | activity change, negative = inhibition [9] 6.62% | activity, negative = inhibition [10] -4.62% | Potency [11] > 46 µM | Potency [12] > 9.22 µM | Potency [13] | activity change, negative = cytotoxicity [14] 8.91% | activity change, negative = cytotoxicity [15] -7.14% | Potency [16] | Potency [17] | Potency [18] | Potency [19] | Potency [20] | Potency [21] | Potency [22] | Potency [23] | Potency [24] | Potency [25]

Source: PubChem BioAssay (NCATS)
